In the library only some 5.2% were active in any assay of this set; here they are far more common.
Tau fibril ThT: inhibitors of human tau fibril formation, thioflavin T binding; P10636; recombinant tau K18 P301L, heparin-induced fibrillization, ThT fluorescence; Potency, µM (top dose mostly 57.4 µM), without a hit: at the top dose activity, negative = inhibition, most hits filed as inhibitors; actives 2.1% (n = 270,000); AID 1460; also: potency is read from the fitted curve at half-maximal effect; nearly all actives have a fitted effect of over 55% in size
Target sequence (P10636 561-689 P618L limits assumed): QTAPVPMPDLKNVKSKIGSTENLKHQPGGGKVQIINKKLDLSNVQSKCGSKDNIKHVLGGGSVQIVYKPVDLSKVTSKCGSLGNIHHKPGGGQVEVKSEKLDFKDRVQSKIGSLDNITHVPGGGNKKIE
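Recombinant human tau K18 fragment […] carrying P301L, 15 uM unlabeled plus 0.24 uM Alexa 594-labeled, was fibrillized with 20 uM heparin in 100 mM sodium acetate pH 7 for 6 hr at 37 C; 30 uM ThT fluorescence read after 1 hr.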
Coupling enz: inhibits coupling enzyme system, counter-screen for aldolase hits | AID 2472 | activity change, negative = inhibition, % at 58.2 µM, hits read low | actives 0.67% (n = 290,000) | coupling enzyme system counterscreen, AmpLite Red fluorescence; in the data active = activity change below about -30%
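Counterscreen lacking aldolase: glyceraldehyde-3-phosphate coupling-enzyme reagent preincubated 10 min at RT with compound (at 57.5 uM final), then substrate/coupling system with AmpLite Red added; fluorescence read at 525/598 nm after 20 min RT.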
Tau fluor counter: counter-screen for tau fibril formation inhibitors. tau K18 P301L Alexa594 fluorescence, heparin fibrillization. AID 1463. actives 0.93% (n = 280,000). Potency, µM (series often up to 57.7 µM), for inactives: top-dose activity change, negative = decrease; also: potency is read from the fitted curve at half-maximal effect; nearly all actives have a fitted effect of over 55% in size
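Human tau K18 P301L (15 uM unlabeled, 0.24 uM Alexa 594-labeled) in 100 mM sodium acetate pH 7 with 20 uM heparin, 6 hr at 37 C. ThT 30 uM added, 1 hr ambient; Alexa 594 FP and total fluorescence read at 555/632 nm.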
Tau FP inhib: tau fibrillization inhibition (FP); P10636; actives 0.39% (n = 280,000); Potency, µM (titrated, usually from 57.7 µM), without a hit: top-dose activity, negative = inhibition, usual class: inhibitors; K18 P301L tau heparin fibrillization, Alexa594 FP, 6 h; also: potency is read from the fitted curve at half-maximal effect; nearly all actives have a fitted effect of over 55% in size
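Steps: dispense K18 P301L tau (15 uM plus 0.24 uM Alexa 594 tracer, final) in pH 7 sodium acetate; add compound; add heparin (20 uM final); incubate 6 hr, 37 C; add ThT (30 uM final); after 1 hr ambient, read FP.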
Sfp inh: Sfp phosphopantetheinyl transferase inhibition. Biochemical Sfp PPTase activity, qHTS. actives 3.5% (n = 310,000). AID 1490. Potency, µM, inactives show largest response in the series, negative = inhibition, hits mostly inhibitors;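 also: the enzyme is Sfp with the accession as filed and its product quenches rhodamine fluorescence; potency is read from the fitted curve at half-maximal effect; 0% = enzyme reaction without inhibitor and -100% = no enzyme wells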
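Step 1, compound plus 15 nM Sfp-PPTase, 15 min, room temperature. Step 2, add rhodamine-CoA (5 uM) and BHQ-2-YbbR (12.5 uM). Step 3, read 525/598 nm fluorescence at 0 and 30 min.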
The depositor's hits bear a star; ? = inconclusive; nt = no result given; ! = not confirmed by another sample; [ ] = dose if it differs, or a comment. Unless noted, calls follow the shape of the dose curve; as a rule, active = well fitted curve in the direction sought with a large enough effect; inconclusive = small, poorly fitted or top-dose-only effect, or another doubt; inactive = no such curve, though single readings can be large; an effect the other way counts as inactive or inconclusive. Unless noted, % is scaled to controls: 0 for no effect and ±100 for the full control effect.

SMILES	Tau fibril ThT	Coupling enz	Tau fluor counter	Tau FP inhib	Sfp inh
CCCCC(=O)NC(=S)Nc1c(C)cc(Br)cc1C	-12.9%	0.9	-11.8%	-8.0%	35.5µM*
Cc1nn2c3c(cnc2c1-c1ccccc1)C(=O)CC(c1ccco1)C3 (stereo not drawn)	-10.1%	-0.7	-14.4%	-11.4%	89.1µM*
CC1CCCN(C(=O)c2cc3c(=O)n(C)c4ccccc4c3s2)C1 (stereo not drawn)	-9.6%	nt	-10.5%	-0.9%	nt
O=[N+]([O-])c1ccc(O)c(C=Nc2ccc3c(c2)OCCO3)c1	1.2%	-0.1	2.6%	5.6%	-8.5%
COc1cccc(O)c1CN1CCCC(C(=O)c2cccc(C(F)(F)F)c2)C1 (stereo not drawn)	-12.8%	-0.8	-23.9%	9.4%	70.8µM*
Oc1cc(O)cc(/C=C/c2ccc(O)c(O)c2)c1	7.08µM*	-8.6	11.2µM*[quencher]	8.0%	39.8µM*
Cc1ccc(/C=C/C(=O)Nc2ccc(S(N)(=O)=O)cc2)o1	?	0.8	-12.4%	-8.7%	10µM*
O=C1N=C(N2CCOCC2)S/C1=C/c1cc2c(cc1[N+](=O)[O-])OCO2	17.8µM*	0.8	?	?	7.4%
Oc1nc(-c2ccc(Br)cc2)n2ccncc12	?	-1.5	-7.1%	-3.9%	56.2µM*
Cc1ccc(NC(=O)CCc2nc3cccnc3n2-c2ccccc2)cc1	-9.2%	nt	-12.3%	?	nt
Cc1cccc(C(=O)Nc2sc3c(c2C(=O)N2CCCCC2)CCC(C)C3)c1 (stereo not drawn)	?	nt	-10.5%	4.6%	nt
CCCCSCCCNC(=O)c1c[nH]c2ccc(S(=O)(=O)Nc3cccc(OC)c3)cc2c1=O	5.3%	nt	?	2µM*	nt
Cc1ccc(S(=O)(=O)Nc2cc(C)c(O)c(Sc3n[nH]c(C)n3)c2)cc1	nt	-0.6	nt	nt	70.8µM*
CC1(c2ccccc2)CC(C)(C)N(C(=O)c2cccc(Cl)c2)c2ccccc21 (stereo not drawn)	-10.5%	nt	-4.2%	-3.2%	nt
O=c1[nH]c2ccc([N+](=O)[O-])cc2nc1/C=C(\O)c1ccccc1	?	-1.0	-18.7%	-7.7%	-2.1%
CC1=C(c2ccc(C)c(C)c2)S(=O)(=O)N=C1N1CCC(C(=O)NCCc2ccc(Cl)cc2)CC1	?	nt	-15.2%	-6.5%	nt
Cn1c(SCC(=O)N2CCCCCC2)nnc1-c1ccco1	nt	-0.8	nt	nt	7.6%
CCOC(=O)c1cnc(-n2[nH]c(C)cc2=O)[nH]c1=O	?	-2.7	-8.9%	-3.1%	12.2%
Cc1cccc(CNC(=O)C2CCN(c3nc4ccc(Cl)cc4[nH]3)CC2)c1	?	nt	-29.7%	?	nt
O=C(COc1ccc(Cl)cc1Cl)Nc1ccc(C(=O)OC2CCCCC2)cc1	-15.2%	nt	-20.3%	-3.6%	nt
CC(C)=CCC/C(C)=C/CO/N=C1/C[C@@H](O)[C@@H](O)[C@@H]2[C@@H]3C(=O)N([C@@H](C)c4ccccc4)C(=O)[C@H]3CC[C@@H]12	-11.9%[11.5 µM]	0.0	-8.4%[11.6 µM]	1.5%[11.6 µM]	22.7%
CN(Cc1ccccc1F)c1ncnc2sccc12	nt	-0.7	nt	nt	-1.2%
CCOC(=O)c1cnn(-c2cc(Oc3ccccc3C)ncn2)c1N	?	0.5	-14.1%	-7.0%	50.1µM*
CC(=O)Nc1ncc(N=Nc2cccc(C(F)(F)F)c2)s1	nt	-0.3	nt	nt	17.4%
COc1ccc(Nc2nc3ccccc3n3c(N)nnc23)cc1	?	nt	?	3.8%	nt
SMILES	Tau fibril ThT	Coupling enz	Tau fluor counter	Tau FP inhib	Sfp inh
O=C(/C(=C/O)N=Nc1ccc(Cl)cc1)c1ccncc1	20µM*	nt	-26.5%	-8.4%	-1.2%
COc1ccc(N2CCN(c3ccc(C(N)=O)cc3[N+](=O)[O-])CC2)cc1	4.47µM*	0.0	?	1.3%	-17.4%
CCOC(=O)c1c(NC(=O)C2CCCO2)sc(C(=O)OC(C)(C)C)c1C (stereo not drawn)	-2.1%	-3.7	-7.8%	-4.4%	44.7µM*
COc1cccc(-c2cc(=O)c3ccccc3o2)c1N	15.8µM*	-3.5	?	0.5%	-25.4%
CCc1ccc(S(=O)(=O)NCCc2csc3nc(-c4ccccc4)nn23)s1	-16.0%	nt	?	-11.4%	nt
Cc1ccc2oc3c(c(=O)c2c1)C(c1ccccc1F)N(CCCN(C)C)C3=O (stereo not drawn)	2.5%	nt	-5.4%	-1.1%	nt
CN(C)c1ccc(C(=C2C=CC(=[N+](C)C)C=C2)c2ccc(N(C)C)cc2)cc1	5.01µM*	-57.7*	7.08µM*[quencher]	15.8µM*	44.7µM*!
O=C(O)/C=C\C(=O)Nc1ccc(N2CCN(c3ccc(Cl)cc3)CC2)cc1	3.55µM*	-2.1	?	?	-15.5%
N#Cc1ccc(Oc2c(Cl)cncc2Cl)cc1	nt	0.9	nt	nt	6.9%
COc1ccc2cccc(N3CCN(CCNC(=O)c4ccc(F)cc4)CC3)c2c1	-19.8%	1.2	?	?	-11.7%
O=C(O)c1cc(-c2ccco2)nc2ccccc12	-14.4%	-4.5	-10.1%	-3.7%	35.5µM*
C=C(C)COc1ccc(-c2[nH]ncc2-c2ccccc2)c(O)c1	-15.2%	-1.3	17.8µM*[quencher]	-4.8%	11.6%
CCn1c(=O)c(-[n+]2ccccc2)c(O)c2ccccc21	-12.6%	-2.0	-3.2%	-7.9%	12.6µM*
O=C(/C=C/c1ccco1)NC(=S)Nc1ccccc1	nt	0.8	nt	nt	-16.0%
COC(=O)c1cc2oc3ccccc3c2n1CC(=O)Nc1ccc(OC)c(OC)c1	-6.6%	nt	-17.8%	-16.1%	nt
COc1ccc(N=c2ssnc2Cl)cc1	12.6µM*	-0.6	-24.3%	?	8.91µM*
NC(=O)c1cc2c3ccccc3ccn2c1-c1ccccc1	14.1µM*	-0.7	14.1µM*[quencher]	?	-23.4%
Nc1ccccc1C(=O)NNc1c2ccccc2nc2ccccc12	5.62µM*	-1.7	12.6µM*[quencher]	3.0%	-8.5%
O=C(NCCn1cc(SCc2ccccc2)c2ccccc21)c1c(F)cccc1F	?	-11.7	?	4.7%	-0.3%
Cc1cc(C)n(/N=C\c2c(O)ccc3ccccc23)c(=O)c1C(N)=O	-17.5%	-32.4*	-11.0%	-12.4%	-28.0%
Cc1cccc(-c2noc(-c3cccnc3NCc3ccccc3Cl)n2)c1	-7.6%	nt	-19.6%	-3.3%	nt
O=[N+]([O-])c1ccc2c(c1)N([O-])C1(CCCCC1)[N+]2=O	3.55µM*	-50.8*	?	11.2µM*	7.08µM*
COc1cccc(N=Nc2c(=O)[nH]n3c(=O)cc(C)[nH]c23)c1	15.8µM*	-1.2	-20.0%	6.4%	-11.3%
O=C1c2ccccc2C(=O)c2c1ccc1c(=O)n(C3CCCCC3)[nH]c21	?	-25.1	?	10.4%	-12.2%
C[C@H](NC(=O)N1CCc2nc(-c3ccccc3)c3c(c2C1)CO[C@@H](C)C3)c1ccccc1	-3.9%[11.5 µM]	-0.5	0.0%[11.6 µM]	11.8%[11.6 µM]	-12.2%

Screens deposited in PubChem by National Center for Advancing Translational Sciences (NCATS).
